Assay results published in PubChem BioAssay (Tox21).
Records with an inconclusive call do not appear. Active and inactive are the calls of the source. Unless noted, the call rests on the fitted dose curve; in most records, active means well fitted curve in the direction sought with a large enough effect in the repeat runs; inconclusive means weak or mixed curves; inactive means no such curve, though single readings can be large; an effect the other way counts as inactive or inconclusive.

Legend:
[1] = A CellTox Green Cytotoxicity Assay to monitor cytotoxicity in HEK293 cells - 32 hour (AID 1224881); further: nearly all actives have a fitted effect of over 40% in size
Method in brief: (§1)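 Tox21 screen in HEK293: membrane-impermeant cyanine dye fluoresces on binding dead-cell DNA; compound pinned 5 h post-seeding, plates held at 37 C, signal read repeatedly through 40 h.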

[2] = A CellTox Green Cytotoxicity Assay to monitor cytotoxicity in HepG2 cells - 0 hour (AID 1224882); further: nearly all actives have a fitted effect of over 35% in size
Method in brief: (§2)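 Measurements at 0, 8, 16, 24, 32 and 40 h of treatment captured CellTox Green fluorescence in HepG2 cells that had been co-plated with reagent and preincubated 5 h at 37 C/5% CO2.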

[3] = A CellTox Green Cytotoxicity Assay to monitor cytotoxicity in HEK293 cells - 8 hour (AID 1224884); further: nearly all actives have a fitted effect of over 35% in size
Method in brief: as §1

[4] = qHTS RealTime-Glo MT Cell Viability Assay in HepG2 cells - 16 hour (AID 1224885); further: nearly all actives have a fitted effect of over 50% in size
Method in brief: (§3)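 Viability was tracked continuously by NanoLuc luminescence from prosubstrate reduced by living HepG2 cells, at successive time points over 40 h of compound exposure. Cells with reagent were preincubated 5 h at 37 °C before compound addition.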

[5] = qHTS RealTime-Glo MT Cell Viability Assay in HEK293 cells - 8 hour (AID 1224887); further: top concentration of the series differs between compounds; nearly all actives have a fitted effect of over 50% in size
Method in brief: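 HEK293 + NanoLuc + prosubstrate, 600 cells/well; 5 h, 37 C/5% CO2; compound 23 nL in DMSO by pintool; 37 C; luminescence read at 0, 8, 16, 24, 32 and 40 h time points.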

[6] = A CellTox Green Cytotoxicity Assay to monitor cytotoxicity in HEK293 cells - 16 hour (AID 1224888); further: nearly all actives have a fitted effect of over 35% in size
Method in brief: as §1

[7] = qHTS RealTime-Glo MT Cell Viability Assay in HepG2 cells - 0 hour (AID 1224889); further: nearly all actives have a fitted effect of over 50% in size
Method in brief: as §3

[8] = A CellTox Green Cytotoxicity Assay to monitor cytotoxicity in HepG2 cells - 8 hour (AID 1224890); further: nearly all actives have a fitted effect of over 45% in size
Method in brief: as §2

[9] = qHTS assay to identify small molecule antagonists of the estrogen receptor alpha (ER-alpha) signaling pathway using the BG1 cell line in the presence of 0.1 nM 17-beta-estradiol - cell viability counter screen (AID 1259241); further: nearly all actives have a fitted effect of over 40% in size
Method in brief: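 Viability in VM7Luc4E2 cells after 22 hr compound exposure under 0.1 nM 17beta-estradiol stimulation, by CellTiter-Fluor.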

[10] = qHTS assay to identify small molecule antagonists of the androgen receptor (AR) signaling pathway using the MDA cell line in the presence of 0.5 nM R1881 - cell viability counter screen (AID 1259242); further: nearly all actives have a fitted effect of over 45% in size
Method in brief: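 Concentration-response screen of compounds for toxicity in MDA-kb2 reporter cells: 16 hr at 37C with 0.5 nM R1881, endpoint live-cell protease fluorescence measured in the reporter wells.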

[11] = target: Androgen receptor (Homo sapiens) (UniProt P10275); test: qHTS assay to identify small molecule antagonists of the androgen receptor (AR) signaling pathway using the MDA cell line in the presence of 0.5 nM R1881 (AID 1259243); further: nearly all actives have a fitted effect of over 50% in size; further: potency means the concentration at half of the fitted maximal effect
Androgen receptor (Homo sapiens), sequence (P10275 whole entry, looked up): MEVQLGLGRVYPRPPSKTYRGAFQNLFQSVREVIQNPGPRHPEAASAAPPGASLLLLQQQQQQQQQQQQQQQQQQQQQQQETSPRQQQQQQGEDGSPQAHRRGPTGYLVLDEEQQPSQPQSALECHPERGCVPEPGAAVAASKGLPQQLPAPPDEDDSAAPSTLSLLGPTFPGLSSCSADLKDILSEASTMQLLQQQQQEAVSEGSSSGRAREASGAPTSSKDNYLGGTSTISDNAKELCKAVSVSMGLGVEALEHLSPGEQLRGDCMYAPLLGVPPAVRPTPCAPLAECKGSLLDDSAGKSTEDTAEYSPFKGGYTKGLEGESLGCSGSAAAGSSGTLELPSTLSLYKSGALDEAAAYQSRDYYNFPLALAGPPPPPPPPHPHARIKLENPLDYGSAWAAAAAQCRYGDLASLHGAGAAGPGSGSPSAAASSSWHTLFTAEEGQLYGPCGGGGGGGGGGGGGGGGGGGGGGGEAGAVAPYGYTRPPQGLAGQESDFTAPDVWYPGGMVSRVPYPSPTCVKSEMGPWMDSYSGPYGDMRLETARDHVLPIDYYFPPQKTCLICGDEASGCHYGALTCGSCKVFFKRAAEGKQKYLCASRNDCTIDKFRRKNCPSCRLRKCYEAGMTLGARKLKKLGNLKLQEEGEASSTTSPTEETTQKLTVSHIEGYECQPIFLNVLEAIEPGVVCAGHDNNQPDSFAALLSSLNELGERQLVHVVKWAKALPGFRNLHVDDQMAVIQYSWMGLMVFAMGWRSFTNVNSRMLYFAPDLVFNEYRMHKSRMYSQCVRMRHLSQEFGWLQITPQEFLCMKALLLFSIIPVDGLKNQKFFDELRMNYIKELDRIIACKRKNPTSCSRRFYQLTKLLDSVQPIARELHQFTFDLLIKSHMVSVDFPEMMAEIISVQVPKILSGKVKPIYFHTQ
Method in brief: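 With R1881 held at 0.5 nM (final), compound effects on MMTV-luciferase expression in MDA-kb2 cells were scored by luminescence after a 16 hr, 37C incubation.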

[12] = target: Estrogen receptor (Homo sapiens) (UniProt P03372); test: qHTS assay to identify small molecule antagonists of the estrogen receptor alpha (ER-alpha) signaling pathway using the BG1 cell line in the presence of 0.1 nM 17-beta-estradiol (AID 1259244); further: nearly all actives have a fitted effect of over 50% in size
Estrogen receptor (Homo sapiens), sequence (P03372 whole entry, looked up): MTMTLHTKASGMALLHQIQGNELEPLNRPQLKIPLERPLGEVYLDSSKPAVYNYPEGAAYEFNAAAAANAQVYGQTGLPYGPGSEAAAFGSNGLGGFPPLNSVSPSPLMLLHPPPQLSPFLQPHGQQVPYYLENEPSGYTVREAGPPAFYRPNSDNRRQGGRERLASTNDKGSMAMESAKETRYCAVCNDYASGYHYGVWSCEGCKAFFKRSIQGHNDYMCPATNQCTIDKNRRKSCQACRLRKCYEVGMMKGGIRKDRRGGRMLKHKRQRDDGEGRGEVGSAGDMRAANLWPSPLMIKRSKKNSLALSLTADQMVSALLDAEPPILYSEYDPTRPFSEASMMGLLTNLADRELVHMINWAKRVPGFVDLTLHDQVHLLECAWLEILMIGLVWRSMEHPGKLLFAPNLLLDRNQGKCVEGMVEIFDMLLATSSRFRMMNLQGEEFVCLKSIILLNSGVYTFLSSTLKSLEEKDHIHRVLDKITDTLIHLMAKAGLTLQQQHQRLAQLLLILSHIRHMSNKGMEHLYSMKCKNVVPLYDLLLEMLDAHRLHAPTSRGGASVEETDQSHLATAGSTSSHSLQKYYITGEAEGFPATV
Method in brief: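 Compounds were tested against 0.1 nM (final) 17beta-estradiol in VM7Luc4E2 cells, which express full-length ER-alpha and an ERE-luciferase reporter; luminescence was recorded following 22 h exposure.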

[13] = qHTS assay to identify small molecule HDAC inhibitors (AID 1259364);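 further: wild-type HCT-116 cells with endogenous class I/II HDAC activity; top concentration of the series differs between compounds; nearly all actives have a fitted effect of over 45% in size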
Method in brief: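 Screening used wild-type human colon HCT-116 cells incubated overnight, dosed with compounds for 2 hours, and assayed with a homogeneous luminogenic HDAC I/II reagent for 30 minutes at room temperature.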

[14] = qHTS assay to identify small molecule HDAC inhibitors - cell viability counter screen (AID 1259365)
Method in brief: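 Cytotoxicity was gauged in wild-type HCT-116 cells after a brief 2hr treatment with DMSO-dissolved compounds at 37C and 5% CO2, using CellTiter-Glo luminescence developed for 30min at room temperature.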

[15] = qHTS assay to identify small molecule agonists of the sonic hedgehog signaling (Shh) pathway - cell viability counter screen (AID 1259366); further: nearly all actives have a fitted effect of over 50% in size
Method in brief: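 Stable Gli1-Luc NIH/3T3 clone, 2,000 cells/well. Compound exposure 24hr at 37C. Read-out: CellTiter-Fluor fluorescence.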

[16] = qHTS assay to identify small molecule antagonists of the sonic hedgehog signaling (Shh) pathway - cell viability counter screen (AID 1259367); further: nearly all actives have a fitted effect of over 55% in size
Method in brief: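 Cytotoxicity was assessed in parallel with Shh reporter activity by measuring live-cell protease fluorescence (CellTiter-Fluor) in NIH/3T3 cells stably carrying Gli1-Luc, treated with compound under conditioned medium stimulation for 23 hr plus 1 hr reagent incubation.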

[17] = qHTS assay to identify small molecule agonists of the sonic hedgehog signaling (Shh) pathway (AID 1259368; calls by dose curve;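 further: NIH/3T3-derived 3T3Gli1-Luc cells carrying a stable Gli1-driven firefly luciferase reporter; series mostly up to about 92 µM; nearly all actives have a fitted effect of over 15% in size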)
Method in brief: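 Hedgehog pathway agonism scored by increased firefly luciferase luminescence in 3T3Gli1-Luc cells treated 24 hr at 37 C; detection used a 30 min room-temperature reagent incubation.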

[18] = qHTS RealTime-Glo MT Cell Viability Assay in HEK293 cells - 24 hour (AID 1224886)
Method in brief: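 Viability tracked continuously by luminescence as live cells reduce a prosubstrate for NanoLuc; HEK293 cells preincubated 5 h, compound-treated at 37 C, and read at 0, 8, 16, 24, 32 and 40 h.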

[19] = qHTS assay to identify small molecule phospholipidosis (PLD) inducers (AID 1259344; active means well fitted curve in the direction sought with a large enough effect; an effect the other way counts as inactive or inconclusive)
Method in brief: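 Cells (HepG2, 900 per well) attach for 4 h, receive LipidTOX Red and compound together, incubate 24 h at 37 C, are fixed 30 min with paraformaldehyde/Hoechst, then imaged at one site per well.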

[20] = A CellTox Green Cytotoxicity Assay to monitor cytotoxicity in HepG2 cells - 32 hour (AID 1224883); further: nearly all actives have a fitted effect of over 50% in size
Method in brief: as §2

Measured: Potency

Cc1ccc(-c2ccccc2C#N)cc1
active: [11] 11.9 µM
not listed: [18] | [19] | [20]
inactive: all other assays above

O=C1CCCCCCCCCCCCCCO1
not listed: [11] | [12] | [19] | [20]
inactive: all other assays above

[K+]
not listed: [3] | [11] | [19] | [20]
inactive: all other assays above

NS(=O)(=O)Cc1noc2ccccc12
not listed: [5] | [12] | [17] | [20]
inactive: all other assays above

C1CCC2=NCCCN2CC1
not listed: [11] | [12] | [15] | [19] | [20]
inactive: all other assays above

COc1ccnc(CS(=O)c2nc3cc(OC(F)F)ccc3[nH]2)c1OC (configuration not stated)
not listed: [11] | [15] | [17] | [19] | [20]
inactive: all other assays above

OCCCCCO
not listed: [2] | [11] | [17] | [19]
inactive: all other assays above

CCN1CCOCC1
not listed: [11] | [12] | [19] | [20]
inactive: all other assays above
